Assay results reported in publication PMC7862700, “An all-to-all approach to the identification of sequence-specific readers for epigenetic DNA modifications on cytosine”.

Tests used:
Experiment in all cases: DAPPL (digital affinity profiling via proximity ligation, sequencing); 10 mM Tris-HCl pH 7.5, 50 mM NaCl, 1 mM DTT, 4% glycerol, room temperature, 30 min; GST-TFs on glutathione beads, 16-mer random dsDNA library, 0.1% formaldehyde crosslink after washing; high values mean tight binding
Conditions in all cases: protein: recombinant; tags: N-terminal GST; dsDNA, one strand shown
[1] = target: T1, FLI1 (Homo sapiens, UniProt Q01543 1-452)
T1 sequence: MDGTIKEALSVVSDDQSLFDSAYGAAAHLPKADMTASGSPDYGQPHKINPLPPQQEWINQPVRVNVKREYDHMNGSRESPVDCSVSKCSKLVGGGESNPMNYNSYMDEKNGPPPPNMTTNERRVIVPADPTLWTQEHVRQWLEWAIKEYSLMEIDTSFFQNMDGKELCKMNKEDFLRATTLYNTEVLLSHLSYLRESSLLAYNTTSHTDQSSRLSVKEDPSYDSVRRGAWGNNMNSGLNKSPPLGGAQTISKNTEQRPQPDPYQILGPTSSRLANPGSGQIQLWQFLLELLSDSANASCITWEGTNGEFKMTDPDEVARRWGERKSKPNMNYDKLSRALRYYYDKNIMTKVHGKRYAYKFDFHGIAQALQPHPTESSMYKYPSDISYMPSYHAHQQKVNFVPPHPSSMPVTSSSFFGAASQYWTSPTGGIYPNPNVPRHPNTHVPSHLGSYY
Outline: (§1)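 Sequencing on an Illumina NextSeq500 followed washing, crosslinking with 0.1% formaldehyde, proximity ligation (BsaI/T4 ligase, 1 h, 37 °C) and PCR amplification of pools that had been incubated for 30 min at room temperature with 200 nmole of a random double-stranded 16-mer DNA library in Tris/NaCl/DTT/glycerol buffer. Each pool held DNA-barcoded human transcription factors, expressed in yeast as GST fusions and captured on glutathione beads, plus a tag-only sample. Binding signal is a hexamer's read frequency for a factor divided by its frequency in the tag-only sample.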

[2] = target: T2, ELK1 (Homo sapiens, UniProt P19419 1-428)
T2 sequence: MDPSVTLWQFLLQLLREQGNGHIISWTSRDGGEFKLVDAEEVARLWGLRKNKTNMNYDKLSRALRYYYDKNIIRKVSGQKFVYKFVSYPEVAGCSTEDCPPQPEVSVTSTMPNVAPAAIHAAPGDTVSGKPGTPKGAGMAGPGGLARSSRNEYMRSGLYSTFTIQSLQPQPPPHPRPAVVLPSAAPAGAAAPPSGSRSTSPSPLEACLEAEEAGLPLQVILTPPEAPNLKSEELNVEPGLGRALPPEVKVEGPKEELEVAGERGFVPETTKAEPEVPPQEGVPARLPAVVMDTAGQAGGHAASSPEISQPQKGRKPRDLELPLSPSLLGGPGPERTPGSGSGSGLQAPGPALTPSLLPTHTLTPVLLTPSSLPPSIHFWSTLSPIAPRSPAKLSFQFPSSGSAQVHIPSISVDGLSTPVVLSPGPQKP
Outline: as §1

[3] = target: T3, GABPA (Homo sapiens, UniProt Q06546 1-454)
T3 sequence: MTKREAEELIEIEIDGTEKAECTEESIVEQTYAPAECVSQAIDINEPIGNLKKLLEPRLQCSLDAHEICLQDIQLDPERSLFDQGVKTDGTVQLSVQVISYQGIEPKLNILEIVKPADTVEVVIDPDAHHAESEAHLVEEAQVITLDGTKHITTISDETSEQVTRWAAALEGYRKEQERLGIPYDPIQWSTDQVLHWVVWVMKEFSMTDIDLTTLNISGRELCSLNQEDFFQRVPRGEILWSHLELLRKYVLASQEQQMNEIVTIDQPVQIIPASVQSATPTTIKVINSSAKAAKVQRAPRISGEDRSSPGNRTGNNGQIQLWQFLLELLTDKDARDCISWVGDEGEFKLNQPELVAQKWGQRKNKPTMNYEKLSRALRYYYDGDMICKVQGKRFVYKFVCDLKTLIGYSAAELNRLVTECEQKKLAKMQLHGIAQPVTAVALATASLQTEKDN
Outline: as §1

[4] = target: T4, ERG (Homo sapiens, UniProt P11308 1-479)
T4 sequence: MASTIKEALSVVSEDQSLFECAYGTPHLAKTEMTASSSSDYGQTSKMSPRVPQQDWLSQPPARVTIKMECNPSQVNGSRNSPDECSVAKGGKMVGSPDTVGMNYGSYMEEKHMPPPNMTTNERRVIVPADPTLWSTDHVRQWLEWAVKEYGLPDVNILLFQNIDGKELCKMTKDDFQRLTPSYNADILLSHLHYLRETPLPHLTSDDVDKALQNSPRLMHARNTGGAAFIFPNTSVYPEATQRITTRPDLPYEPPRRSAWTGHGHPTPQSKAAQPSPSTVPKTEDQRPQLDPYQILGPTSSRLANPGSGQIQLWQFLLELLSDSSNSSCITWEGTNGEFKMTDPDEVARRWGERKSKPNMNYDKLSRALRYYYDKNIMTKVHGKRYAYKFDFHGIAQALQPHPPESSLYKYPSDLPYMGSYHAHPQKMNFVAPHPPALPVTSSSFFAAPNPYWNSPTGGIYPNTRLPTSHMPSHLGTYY
Outline: as §1

[5] = target: ELF1 (Homo sapiens, UniProt P32519 1-619)
Outline: as §1

[6] = target: T5, EHF (Homo sapiens, UniProt Q9NZC4 1-300)
T5 sequence: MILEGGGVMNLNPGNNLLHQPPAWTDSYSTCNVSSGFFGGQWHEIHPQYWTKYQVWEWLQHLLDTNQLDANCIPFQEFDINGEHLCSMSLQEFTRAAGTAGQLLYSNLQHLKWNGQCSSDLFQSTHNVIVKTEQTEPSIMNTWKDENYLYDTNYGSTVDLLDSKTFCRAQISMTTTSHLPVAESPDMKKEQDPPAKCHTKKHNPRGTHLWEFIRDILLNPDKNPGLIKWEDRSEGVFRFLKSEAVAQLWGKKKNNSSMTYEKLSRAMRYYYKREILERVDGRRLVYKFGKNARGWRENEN
Outline: as §1

[7] = target: SPI1 (Homo sapiens, UniProt P17947 1-270)
Outline: as §1

[8] = target: SPIB (Homo sapiens, UniProt Q01892 1-262)
Outline: as §1

[9] = target: T6, ELK3 (Homo sapiens, UniProt P41970 1-407)
T6 sequence: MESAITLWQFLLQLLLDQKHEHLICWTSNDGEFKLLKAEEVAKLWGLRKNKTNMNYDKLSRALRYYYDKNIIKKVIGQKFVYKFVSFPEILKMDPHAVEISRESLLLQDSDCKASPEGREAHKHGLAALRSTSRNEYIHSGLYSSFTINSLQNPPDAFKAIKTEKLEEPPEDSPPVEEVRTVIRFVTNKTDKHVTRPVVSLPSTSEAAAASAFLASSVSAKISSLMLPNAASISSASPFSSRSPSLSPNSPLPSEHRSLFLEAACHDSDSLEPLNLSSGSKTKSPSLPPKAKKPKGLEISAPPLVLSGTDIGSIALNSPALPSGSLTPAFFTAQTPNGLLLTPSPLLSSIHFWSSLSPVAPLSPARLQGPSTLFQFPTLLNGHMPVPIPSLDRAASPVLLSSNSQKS
Outline: as §1

[10] = target: T7, FEV (Homo sapiens, UniProt Q99581 1-238)
T7 sequence: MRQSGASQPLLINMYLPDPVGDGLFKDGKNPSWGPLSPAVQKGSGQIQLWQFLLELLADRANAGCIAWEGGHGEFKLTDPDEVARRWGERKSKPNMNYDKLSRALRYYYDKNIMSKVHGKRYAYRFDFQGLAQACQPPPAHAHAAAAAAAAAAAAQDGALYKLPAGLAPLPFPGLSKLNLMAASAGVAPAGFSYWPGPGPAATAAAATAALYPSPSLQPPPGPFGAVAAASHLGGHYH
Outline: as §1

[11] = target: ETV5 (Homo sapiens, UniProt P41161 1-510)
Outline: as §1

[12] = target: T8, SPIC (Homo sapiens, UniProt Q8N5J4 1-248)
T8 sequence: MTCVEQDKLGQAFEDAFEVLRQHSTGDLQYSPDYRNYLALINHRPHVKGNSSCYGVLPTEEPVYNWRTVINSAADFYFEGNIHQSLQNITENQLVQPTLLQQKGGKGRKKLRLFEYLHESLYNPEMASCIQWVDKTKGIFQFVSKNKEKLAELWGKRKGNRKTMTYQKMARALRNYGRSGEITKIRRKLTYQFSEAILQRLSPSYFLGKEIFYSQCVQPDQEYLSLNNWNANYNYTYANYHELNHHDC
Outline: as §1

[13] = target: ELF4 (Homo sapiens, UniProt Q99607 1-663)
Outline: as §1

[14] = target: T9, ELK4 (Homo sapiens, UniProt P28324-2 1-405)
T9 sequence: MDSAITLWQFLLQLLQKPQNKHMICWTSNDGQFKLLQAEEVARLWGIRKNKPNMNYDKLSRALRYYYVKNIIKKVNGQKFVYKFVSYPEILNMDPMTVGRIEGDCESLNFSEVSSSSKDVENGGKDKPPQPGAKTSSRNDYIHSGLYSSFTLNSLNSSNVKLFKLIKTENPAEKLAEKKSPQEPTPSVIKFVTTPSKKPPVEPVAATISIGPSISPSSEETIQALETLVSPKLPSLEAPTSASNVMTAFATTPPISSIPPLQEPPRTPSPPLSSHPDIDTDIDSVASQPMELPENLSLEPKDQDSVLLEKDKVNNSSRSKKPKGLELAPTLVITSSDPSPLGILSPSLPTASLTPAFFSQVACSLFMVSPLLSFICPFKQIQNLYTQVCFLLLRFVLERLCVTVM
Outline: as §1

[15] = target: T10, ETV2 (Homo sapiens, UniProt O00321 1-342)
T10 sequence: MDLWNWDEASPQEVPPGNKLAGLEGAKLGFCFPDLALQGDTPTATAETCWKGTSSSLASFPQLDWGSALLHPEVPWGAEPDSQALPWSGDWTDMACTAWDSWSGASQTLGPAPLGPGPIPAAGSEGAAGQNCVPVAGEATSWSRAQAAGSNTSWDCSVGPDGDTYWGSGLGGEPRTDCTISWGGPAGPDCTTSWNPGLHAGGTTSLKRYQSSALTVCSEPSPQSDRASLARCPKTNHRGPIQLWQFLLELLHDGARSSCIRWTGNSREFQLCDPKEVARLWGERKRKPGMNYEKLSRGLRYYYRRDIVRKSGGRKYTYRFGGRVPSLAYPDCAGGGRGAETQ
Outline: as §1

[16] = target: T11, ELF3 (Homo sapiens, UniProt P78545 1-371)
T11 sequence: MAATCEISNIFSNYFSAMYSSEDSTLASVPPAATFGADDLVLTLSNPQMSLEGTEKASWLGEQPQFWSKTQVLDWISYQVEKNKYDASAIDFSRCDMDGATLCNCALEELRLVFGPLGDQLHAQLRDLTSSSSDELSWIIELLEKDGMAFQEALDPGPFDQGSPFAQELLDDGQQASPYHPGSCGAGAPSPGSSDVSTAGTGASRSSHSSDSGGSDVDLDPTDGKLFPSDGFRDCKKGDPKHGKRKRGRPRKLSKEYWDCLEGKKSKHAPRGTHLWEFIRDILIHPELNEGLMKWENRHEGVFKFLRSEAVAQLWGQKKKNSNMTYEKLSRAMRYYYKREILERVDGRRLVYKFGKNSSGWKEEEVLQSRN
Outline: as §1

[17] = target: ETV1 (Homo sapiens, UniProt P50549 1-477)
Outline: as §1

Chain of ELF4 (Q99607 whole entry): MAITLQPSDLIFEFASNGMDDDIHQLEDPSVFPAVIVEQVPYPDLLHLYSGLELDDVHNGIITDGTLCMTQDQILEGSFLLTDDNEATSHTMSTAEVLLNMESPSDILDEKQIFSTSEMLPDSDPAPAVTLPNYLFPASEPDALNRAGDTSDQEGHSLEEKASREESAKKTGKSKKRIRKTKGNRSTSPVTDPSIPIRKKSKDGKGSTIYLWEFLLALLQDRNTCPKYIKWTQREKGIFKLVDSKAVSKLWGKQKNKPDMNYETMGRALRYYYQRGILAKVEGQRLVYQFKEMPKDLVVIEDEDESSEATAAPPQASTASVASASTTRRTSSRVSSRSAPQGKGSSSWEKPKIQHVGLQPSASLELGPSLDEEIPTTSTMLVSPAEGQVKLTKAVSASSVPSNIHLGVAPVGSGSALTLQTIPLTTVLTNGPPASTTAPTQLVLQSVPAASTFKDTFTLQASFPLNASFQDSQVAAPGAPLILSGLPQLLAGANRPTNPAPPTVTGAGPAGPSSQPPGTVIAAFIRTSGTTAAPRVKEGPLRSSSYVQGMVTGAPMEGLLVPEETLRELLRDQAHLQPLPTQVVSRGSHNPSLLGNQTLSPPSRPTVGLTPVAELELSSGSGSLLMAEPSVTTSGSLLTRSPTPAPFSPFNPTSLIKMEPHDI
Chain of ETV1 (P50549 whole entry): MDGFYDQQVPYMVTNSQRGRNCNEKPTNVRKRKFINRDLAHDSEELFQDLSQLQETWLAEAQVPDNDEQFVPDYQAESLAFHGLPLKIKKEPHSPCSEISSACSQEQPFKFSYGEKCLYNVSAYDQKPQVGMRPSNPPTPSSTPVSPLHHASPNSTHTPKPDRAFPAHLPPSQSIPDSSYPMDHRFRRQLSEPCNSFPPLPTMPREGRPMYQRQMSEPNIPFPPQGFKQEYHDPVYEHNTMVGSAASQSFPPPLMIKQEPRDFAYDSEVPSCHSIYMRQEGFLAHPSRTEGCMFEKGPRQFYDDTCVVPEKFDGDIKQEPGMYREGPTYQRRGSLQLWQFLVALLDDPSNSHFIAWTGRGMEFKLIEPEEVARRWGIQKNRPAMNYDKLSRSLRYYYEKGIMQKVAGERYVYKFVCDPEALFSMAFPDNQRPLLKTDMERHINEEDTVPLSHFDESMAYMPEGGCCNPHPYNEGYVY
Chain of SPIB (Q01892 whole entry): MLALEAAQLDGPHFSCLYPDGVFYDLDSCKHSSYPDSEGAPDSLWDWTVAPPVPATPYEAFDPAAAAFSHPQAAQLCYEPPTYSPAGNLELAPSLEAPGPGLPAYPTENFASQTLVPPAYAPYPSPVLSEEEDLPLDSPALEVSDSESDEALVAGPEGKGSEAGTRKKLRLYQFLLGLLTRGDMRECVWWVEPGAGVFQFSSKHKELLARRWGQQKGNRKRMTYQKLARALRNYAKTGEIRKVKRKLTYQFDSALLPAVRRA
Chain of ETV5 (P41161 whole entry): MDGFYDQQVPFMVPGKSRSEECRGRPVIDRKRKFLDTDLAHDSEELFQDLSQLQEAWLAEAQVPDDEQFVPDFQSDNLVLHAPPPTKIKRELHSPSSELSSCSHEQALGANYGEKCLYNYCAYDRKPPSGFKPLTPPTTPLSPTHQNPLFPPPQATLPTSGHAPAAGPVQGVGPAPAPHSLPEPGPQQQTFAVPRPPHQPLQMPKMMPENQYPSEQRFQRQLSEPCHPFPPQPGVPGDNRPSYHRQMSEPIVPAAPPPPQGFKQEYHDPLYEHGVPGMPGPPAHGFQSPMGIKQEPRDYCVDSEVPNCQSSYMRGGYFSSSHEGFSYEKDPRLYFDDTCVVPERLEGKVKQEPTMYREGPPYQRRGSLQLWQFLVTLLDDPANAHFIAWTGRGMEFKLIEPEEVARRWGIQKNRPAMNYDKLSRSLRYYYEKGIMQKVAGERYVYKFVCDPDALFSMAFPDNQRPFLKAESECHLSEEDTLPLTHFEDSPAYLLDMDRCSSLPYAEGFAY
Chain of ELF1 (P32519 whole entry): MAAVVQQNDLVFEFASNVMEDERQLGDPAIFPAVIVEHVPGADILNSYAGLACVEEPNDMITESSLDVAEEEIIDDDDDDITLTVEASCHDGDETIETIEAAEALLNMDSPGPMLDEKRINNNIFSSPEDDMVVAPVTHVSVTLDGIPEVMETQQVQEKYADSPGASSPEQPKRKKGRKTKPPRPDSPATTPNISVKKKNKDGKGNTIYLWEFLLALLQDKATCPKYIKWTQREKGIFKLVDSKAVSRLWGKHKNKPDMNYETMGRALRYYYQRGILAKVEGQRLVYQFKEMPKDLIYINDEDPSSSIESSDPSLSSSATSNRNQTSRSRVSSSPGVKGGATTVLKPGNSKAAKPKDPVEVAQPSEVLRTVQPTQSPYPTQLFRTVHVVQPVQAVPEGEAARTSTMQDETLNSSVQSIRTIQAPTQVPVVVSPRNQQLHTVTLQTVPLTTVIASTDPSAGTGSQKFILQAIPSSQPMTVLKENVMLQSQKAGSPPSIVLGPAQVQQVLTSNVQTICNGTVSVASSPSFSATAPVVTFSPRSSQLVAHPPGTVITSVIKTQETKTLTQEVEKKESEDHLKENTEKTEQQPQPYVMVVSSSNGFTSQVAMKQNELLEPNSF

AGTACA
binding signal [1]: 1.13 fold enrichment (6-mer frequency, TF over GST control)
binding signal [2]: 1.16 fold enrichment (6-mer frequency, TF over GST control)
binding signal [3]: 1.12 fold enrichment (6-mer frequency, TF over GST control)
binding signal [4]: 1.19 fold enrichment (6-mer frequency, TF over GST control)
binding signal [5]: 1.08 fold enrichment (6-mer frequency, TF over GST control)
binding signal [6]: 1.13 fold enrichment (6-mer frequency, TF over GST control)
binding signal [7]: 1.17 fold enrichment (6-mer frequency, TF over GST control)
binding signal [8]: 1.07 fold enrichment (6-mer frequency, TF over GST control)
binding signal [9]: 1.31 fold enrichment (6-mer frequency, TF over GST control)
binding signal [10]: 1.13 fold enrichment (6-mer frequency, TF over GST control)
binding signal [11]: 1.13 fold enrichment (6-mer frequency, TF over GST control)
binding signal [12]: 1.07 fold enrichment (6-mer frequency, TF over GST control)
binding signal [13]: 1.19 fold enrichment (6-mer frequency, TF over GST control)
binding signal [14]: 1.07 fold enrichment (6-mer frequency, TF over GST control)
binding signal [15]: 1.01 fold enrichment (6-mer frequency, TF over GST control)
binding signal [16]: 1.13 fold enrichment (6-mer frequency, TF over GST control)
binding signal [17]: 1.11 fold enrichment (6-mer frequency, TF over GST control)

CCCATC
binding signal [1]: 1.19 fold enrichment (6-mer frequency, TF over GST control)
binding signal [2]: 1.18 fold enrichment (6-mer frequency, TF over GST control)
binding signal [3]: 1.17 fold enrichment (6-mer frequency, TF over GST control)
binding signal [4]: 1.11 fold enrichment (6-mer frequency, TF over GST control)
binding signal [5]: 1.12 fold enrichment (6-mer frequency, TF over GST control)
binding signal [6]: 1.17 fold enrichment (6-mer frequency, TF over GST control)
binding signal [7]: 1.11 fold enrichment (6-mer frequency, TF over GST control)
binding signal [8]: 1.18 fold enrichment (6-mer frequency, TF over GST control)
binding signal [9]: 1.21 fold enrichment (6-mer frequency, TF over GST control)
binding signal [10]: 1.06 fold enrichment (6-mer frequency, TF over GST control)
binding signal [11]: 1.16 fold enrichment (6-mer frequency, TF over GST control)
binding signal [12]: 1.27 fold enrichment (6-mer frequency, TF over GST control)
binding signal [13]: 1.17 fold enrichment (6-mer frequency, TF over GST control)
binding signal [14]: 1.3 fold enrichment (6-mer frequency, TF over GST control)
binding signal [15]: 1.04 fold enrichment (6-mer frequency, TF over GST control)
binding signal [16]: 1.09 fold enrichment (6-mer frequency, TF over GST control)
binding signal [17]: 1.18 fold enrichment (6-mer frequency, TF over GST control)
